Only some compounds are listed: those with a hit (about 10% of all), similar ones and a draw of the others.
CCT modulator = modulators of cytosolic chaperonin (CCT/TRiC) activity; purified chaperonin ATPase assay, HTRF ADP detection, 30 min; activity change, % (concentration not given with the values), hits read low; actives 0.3% (n = 360,000); in the data active = activity change below about -30%
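Nucleotide hydrolysis assay: TRiC at 20–40 nM final (set by batch activity) with 10 uM ATP, 30 min at 37 °C, in presence of 76 uM compound. Detection by competitive ADP HTRF, 30 min ambient.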
PLK1 PBD block = inhibitors of human PLK1 polo-box domain binding. actives 2.8% (n = 360,000). P53350. Potency, µM, for inactives: max response, negative = inhibition, usual class: inhibitors. Plk1 PBD binding of FITC phosphopeptide, fluorescence polarization; note: potency is the fitted concentration of half-maximal effect; series mostly up to about 57 µM; nearly all actives have a fitted effect of over 65% in size
G9a block = blocks human histone lysine methyltransferase G9a; Q96KQ7; G9a H3K9 monomethylation, AlphaScreen, 2 h; Potency, µM (top dose mostly 102 µM), for inactives: at the highest dose activity, negative = inhibition, usual class: inhibitors; actives 8.8% (n = 350,000); AID 504332; note: potency is the fitted concentration of half-maximal effect; nearly all actives have a fitted effect of over 75% in size
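Signal arises when biotinylated H3K9 peptide, once monomethylated, bridges streptavidin donor and antibody-captured acceptor beads. Enzyme at 20 nM was preincubated 15 min with test compounds; peptide 500 nM and SAM 20 uM then reacted for 2 h.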
VDR inhibitor = vitamin D3 receptor (human) inhibition | AID 504847 | actives 0.93% (n = 400,000) | Potency, µM, inactives show max response, negative = inhibition, usual class: inhibitors | P11473 | VDR-SRC2-3 peptide fluorescence polarization, 2 h; note: potency is the fitted concentration of half-maximal effect
Target sequence (P11473 whole entry, looked up): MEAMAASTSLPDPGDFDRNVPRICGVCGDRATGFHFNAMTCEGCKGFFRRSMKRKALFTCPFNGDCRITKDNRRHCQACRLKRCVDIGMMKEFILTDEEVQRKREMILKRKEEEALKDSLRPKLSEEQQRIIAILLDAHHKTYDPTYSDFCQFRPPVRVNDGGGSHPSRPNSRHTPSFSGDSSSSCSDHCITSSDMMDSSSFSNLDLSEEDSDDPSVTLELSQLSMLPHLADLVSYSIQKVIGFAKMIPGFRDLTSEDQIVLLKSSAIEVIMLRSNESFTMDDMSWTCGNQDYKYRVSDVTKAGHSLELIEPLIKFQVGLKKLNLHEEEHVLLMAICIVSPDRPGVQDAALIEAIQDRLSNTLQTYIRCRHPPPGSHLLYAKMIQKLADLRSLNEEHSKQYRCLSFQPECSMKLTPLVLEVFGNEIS
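Fluorescence polarization assay of small-molecule disruption of VDR binding to coregulator peptide SRC2-3. Compounds and controls pin-transferred, then read after 2 h incubation at ambient room temperature.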
Sfp PPTase inh = blocks B. subtilis Sfp PPTase activity. Q9F4F7. Biochemical Sfp PPTase activity, qHTS. Potency, µM, for inactives: largest response in the series, negative = inhibition, actives largely listed as inhibitors. actives 3.5% (n = 310,000);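 note: the enzyme is Sfp with the accession as filed and its product quenches rhodamine fluorescence; potency is the fitted concentration of half-maximal effect; 0% = enzyme reaction without inhibitor and -100% = no enzyme wells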
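Fluorescence-quenching assay: 15 nM Sfp-PPTase preincubated 15 min at room temperature with compound, then 5 uM rhodamine-CoA and 12.5 uM BHQ-2-labelled YbbR peptide added. Fluorescence (ex 525/em 598 nm) read at start and after 30 min; difference gives rate.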
Mm-Cpn inhibitor = M. maripaludis TRiC chaperonin inhibition. purified Mm-Cpn ATPase, ADP Transcreener TR-FRET. Potency, µM (titrated, usually from 76.9 µM), for the others: top-dose activity, negative = inhibition, actives largely listed as inhibitors. actives 0.031% (n = 330,000); note: potency is the fitted concentration of half-maximal effect; nearly all actives have a fitted effect of over 80% in size
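Eu-cryptate anti-ADP/ADP-d2 competition gives a ratio inversely related to ADP. Enzyme at 25 nM was pre-exposed to compound for 10 min, then given 10 uM ATP for 30 min, 37°C throughout.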
Starred values were filed as active, the others as inactive; ? = inconclusive; . = no result shown; ! = a repeat was not active; [ ] = another dose, or the depositor's remark. Unless noted, calls come from the whole dose curve; as a rule, active = well fitted curve in the direction sought with a large enough effect; inconclusive = small, poorly fitted or top-dose-only effect, or another doubt; inactive = no such curve, though single readings can be large; an effect the other way counts as inactive or inconclusive. Unless noted, % is set by controls: 0 for no effect and ±100 for the full control effect.

SMILES	CCT modulator	PLK1 PBD block	G9a block	VDR inhibitor	Sfp PPTase inh	Mm-Cpn inhibitor
CCOC(=O)CC1C(=O)NCCN1C(=O)c1cc2c(=O)n3ccccc3nc2s1 (configuration not stated)	.	.	89.1µM*	.	-3.2%	-5.6%
Cc1ccc(S(=O)(=O)N(CC(=O)Nc2ccc3c(c2)OCO3)c2ccc(C)c(Cl)c2)cc1	.	.	-25.5%[59 µM]	3.6%	.	.
CC(=O)NCCNc1nc(-c2ccccc2CN(C)C)nc2ccccc12	.	.	.	-2.9%	1.3%	.
CCC(c1nnnn1Cc1ccccc1)N1CCN(c2ccc(OC)cc2)CC1 (configuration not stated)	-7.0	-8.2%	12.6µM*	7.6%	-3.2%	-9.9%
O=S(=O)([O-])CCC[N+]1(CC#Cc2ccccc2)CCCCC1	0.2	4.74µM*	0.9%[59 µM]	?	29.8%	-1.4%
COc1cccc(/C=N/Nc2ncnc(Cl)c2N)c1O	-6.8	-0.4%	53.9%[59 µM]	5.3%	8.9%	-3.1%
CCOCCc1nn2c(=O)cc(COC(=O)c3ccco3)nc2s1	.	.	21.9%[59 µM]	-3.2%	.	.
CCOC(=O)CSc1nc(N)c2c3c(sc2n1)CCCC3	-1.0	-7.7%	70.8µM*	2.3%	-5.3%	-0.6%
COc1ccc(NC(=S)N2c3ccccc3CC2C)cc1OC (configuration not stated)	-1.8	-5.4%	50.1µM*	-14.9%	7.1%	0.5%
NC(=O)C1CCN(c2oc(-c3cccs3)nc2S(=O)(=O)c2ccc(Br)cc2)CC1	-1.3	-6.4%	.	7.7%	.	-0.9%
CC(CCc1ccccc1)NC(=O)C1CCCN(c2nnc(-n3cccc3)s2)C1 (configuration not stated)	-1.4	-0.2%	9.5%[59 µM]	-6.2%	-4.0%	2.2%
CCCC[C@@H]1C[C@H]1[C@@H](NP(=O)(c1ccccc1)c1ccccc1)c1ccccc1OC	.	.	.	.	-18.6%	.
Oc1cccc2c(NC(=S)Nc3ccc(OC(F)F)cc3)cccc12	-2.6	0.0%	44.7µM*	-6.2%	56.2µM*	-2.9%
COc1ccc(CC(=S)N2CCOCC2)cc1OC	-21.9	-6.5%	-22.3%[12.7 µM]	-9.8%	17.2%	1.8%
COc1ccc(N=CC=C2OC(C)(C)C(C)(C)O2)cc1OC	-1.7	-5.9%	31.6µM*	-14.7%	-2.3%	-0.4%
Cc1cc(O)c(CN2CCN(c3ccc(F)cc3)CC2)c2oc(=O)cc(C)c12	.	.	-7.7%[59 µM]	4.8%	.	.
Cn1ccnc1C(=O)c1ccc(NN)c([N+](=O)[O-])c1	0.3	-15.5%	22.4µM*	11.8%	-11.3%	-8.2%
CC(=O)c1c(C)nc2ccccc2c1N	0.7	2.3%	20.4%[59 µM]	-0.3%	18.0%	0.1%
O=C(O)c1cccc(-c2ccc(/C=N/NC(=O)c3cccnc3)o2)c1	-0.7	-17.4%	12.6µM*	2.0%	?	-4.9%
C/C(=N\NC(=O)c1cccnc1)c1ccc(OC2OCCOC2Oc2ccc(/C(C)=N/NC(=O)c3cccnc3)cc2)cc1 (configuration not stated)	-3.8	29.9µM*	26.7%	39.8µM*	-7.6%	1.7%
COc1cc(/C=c2\sc3n(c2=O)C(c2ccccc2)C(c2ccccc2)=NN=3)ccc1O (configuration not stated)	0.2	27.1%	?	20.5%	-3.7%	-1.2%
N#Cc1ccc(CSc2nc3c(c(=O)[nH]2)CCC3)cc1	.	.	?	5.9%	.	.
Cc1ccc2c(c1)C(c1ccc(F)cc1)N(C(=O)c1ccc(S(=O)(=O)N3CCCCC3)cc1)CC(=O)N2 (configuration not stated)	.	.	-11.5%[59 µM]	14.7%	.	.

High-throughput results from PubChem BioAssay.
